Measured values from the supplement of paper PMC6555819.

Assays:
Test in all cases: PBM binding z-score (relative to random genomic background probes); higher = stronger binding; sequences stand for … in GC…GCGATTGACAGCGTAGAATGAAGG
[1] = test system: FXR:RXRa (NR concentration 270 nM, RXRa partner concentration 90 nM)
Outline: (§1)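 Each nuclear receptor dimer, without ligand, was incubated for 1 h on custom Agilent 4×180K protein-binding microarrays. Binding was detected with antibodies against each partner (one per run), and scanned fluorescence was regression-normalized. The binding z-scores are referenced to random human genomic background probes.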

[2] = test system: LXRa:RXRa (NR concentration 270 nM, RXRa partner concentration 90 nM)
Outline: as §1

[3] = test system: LXRa homodimer (NR concentration 270 nM)
Outline: as §1

[4] = test system: LXRb:RXRa (NR concentration 270 nM, RXRa partner concentration 90 nM)
Outline: as §1

[5] = test system: LXRb homodimer (NR concentration 270 nM)
Outline: as §1

[6] = test system: PPARa:RXRa (NR concentration 270 nM, RXRa partner concentration 90 nM)
Outline: as §1

[7] = test system: PPARg:RXRa (NR concentration 180 nM, RXRa partner concentration 90 nM)
Outline: as §1

[8] = test system: PPARg:RXRa 270nM:90nM, anti-RXR (NR concentration 270 nM, RXRa partner concentration 90 nM)
Outline: as §1

[9] = test system: PPARg:RXRa 30nM:10nM, anti-RXR (NR concentration 30 nM, RXRa partner concentration 10 nM)
Outline: as §1

[10] = test system: PPARg:RXRa 90nM:30nM, anti-RXR (NR concentration 90 nM, RXRa partner concentration 30 nM)
Outline: as §1

[11] = test system: PPARg:RXRa DBDmut IVT, anti-RXR (DBD mutation: RXRa K156A/R161A, NR concentration 270 nM, RXRa partner concentration 90 nM)
Outline: as §1

[12] = test system: PPARg:RXRa IVT, anti-PPARg (NR concentration 270 nM, RXRa partner concentration 90 nM)
Outline: as §1

[13] = test system: PPARg DBDmut:RXRa IVT, anti-PPARg (DBD mutation: PPARg1 K132A/R137A, NR concentration 270 nM, RXRa partner concentration 90 nM)
Outline: as §1

[14] = test system: PPARg DBDmut IVT, anti-PPARg (DBD mutation: PPARg1 K132A/R137A, NR concentration 270 nM)
Outline: as §1

[15] = test system: PPARg homodimer (NR concentration 180 nM)
Outline: as §1

[16] = test system: PXR:RXRa (NR concentration 270 nM, RXRa partner concentration 90 nM)
Outline: as §1

[17] = test system: PXR homodimer (NR concentration 270 nM)
Outline: as §1

[18] = test system: RARa:RXR (NR concentration 270 nM, RXRa partner concentration 90 nM)
Outline: as §1

[19] = test system: RARa homodimer (NR concentration 270 nM)
Outline: as §1

[20] = test system: RARb:RXRa (NR concentration 270 nM, RXRa partner concentration 90 nM)
Outline: as §1

## TCATATAGGTATAAGGTGAAAGTCGGTGTGGTAA
[1]
  PBM binding z-score: 1.55
[2]
  PBM binding z-score: 1.21
[3]
  PBM binding z-score: 0.319
[4]
  PBM binding z-score: 1.37
[5]
  PBM binding z-score: 0.352
[6]
  PBM binding z-score: 3.14
[7]
  PBM binding z-score: 3.92
[8]
  PBM binding z-score: 5.38
[9]
  PBM binding z-score: 5.06
[10]
  PBM binding z-score: 5.68
[11]
  PBM binding z-score: 2.8
[12]
  PBM binding z-score: 2.27
[13]
  PBM binding z-score: 1.02
[14]
  PBM binding z-score: 0.854
[15]
  PBM binding z-score: 1.32
[16]
  PBM binding z-score: 0.935
[17]
  PBM binding z-score: 0.866
[18]
  PBM binding z-score: 1.62
[19]
  PBM binding z-score: 1.54
[20]
  PBM binding z-score: 1.23

## TTGAGTAGGTTAGGGGCATTCAGAATGGCGTCGA
[1]
  PBM binding z-score: 0.794
[2]
  PBM binding z-score: 0.55
[3]
  PBM binding z-score: 0.331
[4]
  PBM binding z-score: 1.42
[5]
  PBM binding z-score: 1.36
[6]
  PBM binding z-score: 1.84
[7]
  PBM binding z-score: 1.34
[8]
  PBM binding z-score: 2.8
[9]
  PBM binding z-score: 1.58
[10]
  PBM binding z-score: 2.25
[11]
  PBM binding z-score: 3.21
[12]
  PBM binding z-score: 2.8
[13]
  PBM binding z-score: 0.225
[14]
  PBM binding z-score: 0.781
[15]
  PBM binding z-score: 1.61
[16]
  PBM binding z-score: 0.703
[17]
  PBM binding z-score: 1.3
[18]
  PBM binding z-score: 0.894
[19]
  PBM binding z-score: 1.42
[20]
  PBM binding z-score: 1.42

## CCTTACGGGTCACTGACAGGTTATAGCTTTTGGA
[1]
  PBM binding z-score: 4.62
[2]
  PBM binding z-score: 4.13
[3]
  PBM binding z-score: 0.331
[4]
  PBM binding z-score: 3.35
[5]
  PBM binding z-score: -0.0774
[6]
  PBM binding z-score: 4.88
[7]
  PBM binding z-score: 3.89
[8]
  PBM binding z-score: 4.21
[9]
  PBM binding z-score: 1.73
[10]
  PBM binding z-score: 3.06
[11]
  PBM binding z-score: 3.62
[12]
  PBM binding z-score: 3.94
[13]
  PBM binding z-score: -0.188
[14]
  PBM binding z-score: -0.142
[15]
  PBM binding z-score: 1.82
[16]
  PBM binding z-score: 3.38
[17]
  PBM binding z-score: -0.201
[18]
  PBM binding z-score: 4.13
[19]
  PBM binding z-score: 0.634
[20]
  PBM binding z-score: 3.74

## AGAATGAGGTTACCAATGATCAGGGAAACGCTTG
[1]
  PBM binding z-score: 1.77
[2]
  PBM binding z-score: 3.21
[3]
  PBM binding z-score: -0.495
[4]
  PBM binding z-score: 1.67
[5]
  PBM binding z-score: -0.399
[6]
  PBM binding z-score: 3.33
[7]
  PBM binding z-score: 2.55
[8]
  PBM binding z-score: 2.4
[9]
  PBM binding z-score: 1.21
[10]
  PBM binding z-score: 1.7
[11]
  PBM binding z-score: 3.69
[12]
  PBM binding z-score: 3.24
[13]
  PBM binding z-score: 1.14
[14]
  PBM binding z-score: 0.416
[15]
  PBM binding z-score: 0.494
[16]
  PBM binding z-score: 1.05
[17]
  PBM binding z-score: -0.11
[18]
  PBM binding z-score: 1.83
[19]
  PBM binding z-score: 0.362
[20]
  PBM binding z-score: 2.03

## TTACCAAGGTGAGCGGAGGTCGTTGATCCAACTC
[1]
  PBM binding z-score: 1.38
[2]
  PBM binding z-score: 1.36
[3]
  PBM binding z-score: -0.4
[4]
  PBM binding z-score: 0.829
[5]
  PBM binding z-score: -1.16
[6]
  PBM binding z-score: 1.81
[7]
  PBM binding z-score: 0.414
[8]
  PBM binding z-score: 1.19
[9]
  PBM binding z-score: 0.0694
[10]
  PBM binding z-score: 0.605
[11]
  PBM binding z-score: 1.19
[12]
  PBM binding z-score: 2.32
[13]
  PBM binding z-score: -0.403
[14]
  PBM binding z-score: -0.114
[15]
  PBM binding z-score: -0.196
[16]
  PBM binding z-score: 4.22
[17]
  PBM binding z-score: 0.00572
[18]
  PBM binding z-score: 1.51
[19]
  PBM binding z-score: -1.17
[20]
  PBM binding z-score: 1.92

## ACTAGCAGGCCAGGGGTCACTCAAGATTAGTCCG
[1]
  PBM binding z-score: 4.12
[2]
  PBM binding z-score: 3.93
[3]
  PBM binding z-score: 0.488
[4]
  PBM binding z-score: 4.47
[5]
  PBM binding z-score: 0.258
[6]
  PBM binding z-score: 5.04
[7]
  PBM binding z-score: 6.84
[8]
  PBM binding z-score: 6.37
[9]
  PBM binding z-score: 4.58
[10]
  PBM binding z-score: 6.76
[11]
  PBM binding z-score: 0.771
[12]
  PBM binding z-score: 3.24
[13]
  PBM binding z-score: 0.053
[14]
  PBM binding z-score: 0.0858
[15]
  PBM binding z-score: 2.99
[16]
  PBM binding z-score: 5.13
[17]
  PBM binding z-score: 0.401
[18]
  PBM binding z-score: 5.58
[19]
  PBM binding z-score: 1.68
[20]
  PBM binding z-score: 3.85

## ACAGACAGGTGATTGAAGGTAACTCAGCTGGACG
[1]
  PBM binding z-score: 0.407
[2]
  PBM binding z-score: 0.000463
[3]
  PBM binding z-score: -0.444
[4]
  PBM binding z-score: -0.451
[5]
  PBM binding z-score: -0.457
[6]
  PBM binding z-score: 0.0856
[7]
  PBM binding z-score: 0.626
[8]
  PBM binding z-score: -0.0372
[9]
  PBM binding z-score: 0.0722
[10]
  PBM binding z-score: -0.274
[11]
  PBM binding z-score: 0.234
[12]
  PBM binding z-score: 0.403
[13]
  PBM binding z-score: -0.375
[14]
  PBM binding z-score: -0.0689
[15]
  PBM binding z-score: 0.449
[16]
  PBM binding z-score: -0.285
[17]
  PBM binding z-score: -0.239
[18]
  PBM binding z-score: 0.452
[19]
  PBM binding z-score: -0.476
[20]
  PBM binding z-score: 0.303

## GGAACGACGGCAAAGTTGATAGCATCTGTCGACG
[1]
  PBM binding z-score: -0.522
[2]
  PBM binding z-score: -0.556
[3]
  PBM binding z-score: -0.557
[4]
  PBM binding z-score: -0.755
[5]
  PBM binding z-score: -0.926
[6]
  PBM binding z-score: 0.00733
[7]
  PBM binding z-score: 1.01
[8]
  PBM binding z-score: 1.58
[9]
  PBM binding z-score: 0.147
[10]
  PBM binding z-score: 1.28
[11]
  PBM binding z-score: -0.332
[12]
  PBM binding z-score: -0.552
[13]
  PBM binding z-score: -0.0147
[14]
  PBM binding z-score: -1.18
[15]
  PBM binding z-score: -0.573
[16]
  PBM binding z-score: -0.362
[17]
  PBM binding z-score: -0.756
[18]
  PBM binding z-score: 0.0195
[19]
  PBM binding z-score: -0.6
[20]
  PBM binding z-score: -0.341

## ATCTCTAGCTAAAGTTCAGTGAAAGATCGATAGA
[1]
  PBM binding z-score: 0.485
[2]
  PBM binding z-score: 1.83
[3]
  PBM binding z-score: 1.89
[4]
  PBM binding z-score: 1.01
[5]
  PBM binding z-score: 0.585
[6]
  PBM binding z-score: 1.74
[7]
  PBM binding z-score: 1.63
[8]
  PBM binding z-score: 3.25
[9]
  PBM binding z-score: 1.53
[10]
  PBM binding z-score: 2.85
[11]
  PBM binding z-score: -0.514
[12]
  PBM binding z-score: 0.413
[13]
  PBM binding z-score: 0.743
[14]
  PBM binding z-score: 0.86
[15]
  PBM binding z-score: 1.51
[16]
  PBM binding z-score: 1.8
[17]
  PBM binding z-score: 1.85
[18]
  PBM binding z-score: 1.04
[19]
  PBM binding z-score: 1.01
[20]
  PBM binding z-score: 2.68

## ATCTCTAGGTAACCAAGATCAGTGAATGCCGAAC
[1]
  PBM binding z-score: 0.221
[2]
  PBM binding z-score: 0.126
[3]
  PBM binding z-score: 0.199
[4]
  PBM binding z-score: 0.274
[5]
  PBM binding z-score: 0.276
[6]
  PBM binding z-score: 0.613
[7]
  PBM binding z-score: 0.694
[8]
  PBM binding z-score: 0.588
[9]
  PBM binding z-score: 0.161
[10]
  PBM binding z-score: 0.426
[11]
  PBM binding z-score: 2.88
[12]
  PBM binding z-score: 2.67
[13]
  PBM binding z-score: 0.887
[14]
  PBM binding z-score: 1.13
[15]
  PBM binding z-score: 0.619
[16]
  PBM binding z-score: 0.0058
[17]
  PBM binding z-score: 0.344
[18]
  PBM binding z-score: 0.377
[19]
  PBM binding z-score: 0.145
[20]
  PBM binding z-score: 0.119

## ATATGTAGGTTAACGGTCATTCAGGTTGGTTCGC
[1]
  PBM binding z-score: 2.12
[2]
  PBM binding z-score: 2.46
[3]
  PBM binding z-score: 2.98
[4]
  PBM binding z-score: 2.2
[5]
  PBM binding z-score: 1.2
[6]
  PBM binding z-score: 5.22
[7]
  PBM binding z-score: 9.32
[8]
  PBM binding z-score: 8.6
[9]
  PBM binding z-score: 7.82
[10]
  PBM binding z-score: 9.3
[11]
  PBM binding z-score: 8.01
[12]
  PBM binding z-score: 8.1
[13]
  PBM binding z-score: 3.09
[14]
  PBM binding z-score: 2.01
[15]
  PBM binding z-score: 2.2
[16]
  PBM binding z-score: 1.84
[17]
  PBM binding z-score: 0.701
[18]
  PBM binding z-score: 2.01
[19]
  PBM binding z-score: 0.573
[20]
  PBM binding z-score: 2.41
